Compound activity: PubChem, The Scripps Research Institute Molecular Screening Center
In the library only some 4.1% were active in any assay of this set; here they are far more common.
DAX1 inh-1 – inhibitors of human orphan nuclear receptor DAX1 (NR0B1); P51843; HEK293 Gal4-DAX1 luciferase reporter, luminescence; inhibition, % at 6.75 µM; 340,000 compounds, 0.99% hits; AID 504766;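 active = inhibition above the mean over all tested compounds plus 3 SD, cut at about 4.2% in these data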;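 also: inhibition shows as a rise in luminescence from relieved DAX1 repression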
DAX1 inh-2 – DAX1 (NR0B1) inhibition, primary screen | HEK293T StAR-luciferase reporter, SF-1/DAX-1 repression relief | inhibition, % at 6.8 µM | 370,000 compounds, 1.1% hits | AID 652010;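 active = inhibition above the mean over all tested compounds plus 3 SD, cut at about 3.6% in these data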;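 also: higher inhibition means more luminescence from relief of DAX-1 repression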
ssDAF12 agonist – activators of S. stercoralis DAF-12 nuclear receptor | HEK293 ssDAF-12/GRIP1 lit1-tk-luc reporter, luminescence; % of 3 µM dafachronic acid response | activation, % at 6.8 µM | 370,000 compounds, 1% hits;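 active = activation above the mean over all tested compounds plus 3 SD, cut at about 0.9% in these data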
hgDAF12 agonist – activates the H. glycines DAF-12 receptor ligand-binding domain; HEK293 GAL4-hgDAF12 UAS-luciferase reporter, agonist luminescence; normalized to butyrate control; activation, % at 6.8 µM; 370,000 compounds, 1.8% hits;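 active = activation above a cutoff set at the mean of all screened compounds plus 3 SD, cut at about 10% in these data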
hcDAF-12 act – activators of H. contortus DAF-12 nuclear receptor. HEK293 hcDAF-12 lit1-tk-luc reporter, luminescence; 0% DMSO, 100% Δ7-dafachronic acid. activation, % at 6.8 µM. 370,000 compounds, 1.4% hits;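 active = activation above the mean of all tested compounds plus 3 SD, cut at about 5.5% in these data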
DAX1 inh confirm – NR0B1 (human) inhibition, confirmation | 2,400 compounds, 87% hits | HEK293T StAR-promoter luciferase reporter, SF-1/DAX-1 repression | shares compounds with DAX1 inh-2 | inhibition, % at 6.8 µM;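 active = inhibition above the average of every tested compound plus 3 SD, cut at about 3.8% in these data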;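 also: active compounds raise luminescence by relieving repression of the StAR reporter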
Target sequence (P51843 whole entry, looked up): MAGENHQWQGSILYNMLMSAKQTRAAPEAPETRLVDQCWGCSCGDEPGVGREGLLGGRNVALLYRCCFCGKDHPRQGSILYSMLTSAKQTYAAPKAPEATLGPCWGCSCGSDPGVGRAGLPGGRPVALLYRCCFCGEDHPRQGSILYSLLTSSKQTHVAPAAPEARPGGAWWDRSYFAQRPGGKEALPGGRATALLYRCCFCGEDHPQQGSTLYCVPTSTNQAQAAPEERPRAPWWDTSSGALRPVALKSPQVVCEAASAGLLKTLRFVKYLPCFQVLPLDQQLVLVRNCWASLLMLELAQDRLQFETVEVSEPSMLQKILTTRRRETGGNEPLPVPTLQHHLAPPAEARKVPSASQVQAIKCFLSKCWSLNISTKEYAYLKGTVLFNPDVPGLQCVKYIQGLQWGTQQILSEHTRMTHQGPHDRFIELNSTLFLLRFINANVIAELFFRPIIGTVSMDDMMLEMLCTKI
SF1 mutant ctr – nonselective inhibitor or artifact in SF-1 mutant DAX1 counter-screen; shares compounds with DAX1 inh-2; HEK293 StAR-luciferase, SF-1 AF2 mutant, luminescence; inhibition, % at 6.8 µM; 2,400 compounds, 78% hits; AID 652136;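 active = inhibition above the mean of all tested compounds plus 3 SD, cut at about 3% in these data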
LXRb hcDAF ctr – counter-screen for hcDAF-12 agonists: agonists of human LXR-beta; activation, % at 6.8 µM; shares compounds with hcDAF-12 act; AID 743027; 3,400 tested, under 10 active; HEK293 Gal4-LXR tk-luc reporter, luminescence, 24 h; normalized: DMSO 0%, positive control 100%;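 active = mean percent activation of the reporter above a cutoff set as the average over tested compounds plus their standard deviation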
hcDAF12 ag – hcDAF-12 agonism, confirmation assay | shares compounds with hcDAF-12 act | 3,400 compounds, 61% hits | activation, % at 6.8 µM | AID 743032 | HEK293 hcDAF-12 lit1-tk-luc reporter, luminescence; % of Δ7-dafachronic acid response;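 active = mean activation across triplicate tests above the threshold derived from the earlier primary screen, cut at about 5.5% in these data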
hgDAF12 ag – confirmation of H. glycines DAF-12 agonists. shares compounds with hgDAF12 agonist. HEK293 GAL4-hgDAF12 luciferase reporter, agonist mode; percent of butyrate response. activation, % at 6.8 µM. 3,300 compounds, 80% hits;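 active = mean activation over triplicate wells above the hit cutoff derived from the earlier primary screen, cut at about 11% in these data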
LXRb DAF12 ctr – counter-screen for DAF-12 agonists: agonists of human LXR-beta; shares compounds with hgDAF12 agonist; HEK293 Gal4-LXR luciferase reporter, 24 h; activation, % at 6.8 µM; 3,300 tested, under 10 active;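 active = mean activation of the triplicate above a set limit carried over from the primary screen, none filed active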
Numbers stand for hits; - = inactive; . = not tested or not shown.

SMILES	DAX1 inh-1	DAX1 inh-2	ssDAF12 agonist	hgDAF12 agonist	hcDAF-12 act	DAX1 inh confirm	SF1 mutant ctr	hgDAF12 ag	LXRb DAF12 ctr	others
Cc1ccsc1/C=N/NC(=O)Nc1ccccc1	5.2	5.8	1.1	17	-	11	6.9	17	-
C[C@H]1[C@@H](OC(=O)N2CCN(c3ccccc3)CC2)CC[C@@]23CCCN2C(=O)CCC[C@@H]13	.	.	-	-	-	.	.	.	.
CC(=O)c1ccc(NC(=O)NC2CCCCCCC2)cc1	-	11.9	-	14.2	-	12.8	7.4	15.9	-
O=C(NCCS(=O)(=O)NCCc1ccccc1)c1ccc2c(c1)OCO2	4.3	10	1.1	15	5.6	7.9	3.1	14	-
CC1Cc2ccccc2N1C(=O)/C=C/c1cccc(F)c1 (stereo unspecified)	-	6.1	-	16	-	7.6	6.9	16	-
CC(=O)Nc1cc2nc3ccccc3oc-2cc1=O	.	-	-	-	-	.	.	.	.
CCc1ccccc1-c1cc(C(C)=O)c2n(c1=O)CCC2	.	-	-	-	-	.	.	.	.
CC(CNC(=O)COC(=O)c1cccs1)c1ccccc1 (stereo unspecified)	-	-	-	-	-	.	.	.	.
CCCOC(=O)Nc1ccc(N2CCCCC2)cc1	-	5.3	-	15	-	16	5.8	14	-
Cc1ccc(NC(=O)c2sc3ccccc3c2Cl)nc1	-	5.1	-	19.5	10.3	10.6	3.1	.	.	LXRb hcDAF ctr=-;hcDAF12 ag=17.6
C/C(=N\NC(=O)c1cccs1)c1ccc(C(=O)O)s1	-	8.0	-	14.9	7.0	-	-	-	-	LXRb hcDAF ctr=-;hcDAF12 ag=-
CC1CC1C(=O)N1CCC(Oc2cccnc2)CC1 (stereo unspecified)	.	-	-	-	-	.	.	.	.
O=C(CSc1ccccc1)NCCc1ccc(F)cc1	-	-	-	-	-	.	.	.	.
Clc1ccccc1N=C1NN=C(c2cccs2)CS1	-	7.2	1.3	18	10	9.5	5.3	16	-	LXRb hcDAF ctr=-;hcDAF12 ag=9.3
COc1ccc(-n2cc(COC(=O)NCCc3c[nH]c4ccccc34)nn2)cc1	.	-	-	-	-	.	.	.	.
O=C(Nc1ccccc1)Nc1ccc2c(c1)CCC2	-	10	-	16	-	7.5	5.0	15	-
Clc1ccc(-n2ncc3c(NCC4CCCO4)ncnc32)cc1 (stereo unspecified)	-	7.1	-	14	-	4.6	-	17	-
COc1cccc(C(=O)Nc2nnc(-c3ccccc3)s2)c1OC	-	5.5	-	19	7.0	7.6	4.0	14	-	LXRb hcDAF ctr=-;hcDAF12 ag=-
COc1cccc(C(=O)Nc2cccc(NC(=O)c3cccs3)c2)c1	-	-	-	-	-	.	.	.	.
Fc1cccc(/C=N/Nc2ccc3ccccc3n2)c1	-	6.7	1.7	21	12	16	6.6	20	-	LXRb hcDAF ctr=-;hcDAF12 ag=11
c1ccc(-c2ncc3c(ccc4ccccc43)n2)cc1	-	6.3	3.6	16.7	23.4	12.1	3.8	16.9	-
CCNC(=O)CSc1nnc(CN2CCCCCC2=O)n1-c1ccccn1	-	-	-	-	-	.	.	.	.
O=C(Nc1ccc2ncccc2c1)c1ccccc1Br	-	.	.	.	.	.	.	.	.
CCc1cc2c(nc1CC)CCCN2S(=O)(=O)c1ccc(C(F)(F)F)cc1	.	-	-	-	-	.	.	.	.
Cc1ccc(NC(=O)COc2ccccc2C=O)cc1Cl	-	4.5	-	20.1	5.8	9.6	5.4	15.4	-
SMILES	DAX1 inh-1	DAX1 inh-2	ssDAF12 agonist	hgDAF12 agonist	hcDAF-12 act	DAX1 inh confirm	SF1 mutant ctr	hgDAF12 ag	LXRb DAF12 ctr	others
COc1ccc2nc(NC(=O)C3COc4ccccc4O3)sc2c1 (stereo unspecified)	-	5.6	-	19	6.4	12	7.6	11	-
Brc1ccc2nc(-c3c[nH]c4ccccc34)cn2c1	6.2	8.8	-	21.9	10.9	18.0	8.5	21.2	-	LXRb hcDAF ctr=-;hcDAF12 ag=9.6
COc1ccc(/C=C/c2nc(-c3ccccc3O)n[nH]2)cc1	-	4.6	-	20	6.5	14	8.4	18	-
CCN(C(=O)COC(=O)c1ccc(-n2c(C)ccc2C)cc1)c1c(N)n(Cc2ccccc2)c(=O)[nH]c1=O	-	-	-	-	-	.	.	.	.
Cc1ccc(NC(=O)c2cc(NC(=O)c3ccco3)ccc2N2CCOCC2)cc1Cl	-	-	-	-	-	.	.	.	.
CC(=O)N/N=C(/C)c1ccc(NC(=O)c2csc(C)c2C)cc1	-	12.8	-	17.0	5.8	9.4	4.7	15.9	-
CNc1ccc(C=C2C=Cc3ccccc32)cc1	4.7	7.3	-	15	9.1	17	7.2	.	.	LXRb hcDAF ctr=-;hcDAF12 ag=11
CC(C)Nc1ncnc2c1cnn2-c1ccc(Cl)cc1	-	4.8	-	16.2	-	11.0	-	-	-
C[C@@H]1CN([C@@H](C)CO)C(=O)CCCn2cc(nn2)CO[C@H]1CN(C)C(=O)Nc1ccccc1F	.	-	-	-	-	.	.	.	.
O=C(Cc1cccc(NC(=O)C2CCCN(C(=O)CCc3ccccc3)C2)c1)Nc1ccc(C(=O)N2CCOCC2)cc1 (stereo unspecified)	-	-	-	-	-	.	.	.	.
C(=N\NC1=Nc2cccc3cccc1c23)/c1ccccc1	5.7	6.6	4.5	23	18	13	9.5	27	-	LXRb hcDAF ctr=-;hcDAF12 ag=21
S=C(Nc1ccc(Cl)cc1)OC1CCC12CCC(c1ccccc1)CC2 (stereo unspecified)	.	-	-	-	-	.	.	.	.
COc1ccc2c(C)cc3n[nH]c(=S)n3c2c1	-	-	-	-	-	.	.	.	.
Cc1ccnc(NC(=O)C2CC(=O)N(c3ccc4c(c3)OCCO4)C2)c1 (stereo unspecified)	-	11.6	-	15.4	-	12.5	6.2	15.9	-
Cc1ccc(NC(=O)CSc2nc3c([nH]c4ccccc43)c(=O)n2C)cc1	-	-	-	-	-	.	.	.	.
CC(=O)Nc1ccc2oc(-c3ccccc3Br)nc2c1	-	5.5	-	15	8.3	13	4.7	16	-	LXRb hcDAF ctr=-;hcDAF12 ag=-
O=C(NNc1nc2c(F)cc(F)cc2s1)c1ccccc1	-	-	-	-	-	.	.	.	.
